PubChem BioAssay AID651965 (National Center for Advancing Translational Sciences (NCATS), 2013)
About 6,400 (1.9%) of roughly 340,000 compounds were called active. Roughly 4% stayed inconclusive and do not appear here. Calls come from the whole dose curve; as a rule, active = well fitted falling curve with a large enough effect; inconclusive = small, poorly fitted or top-dose-only effect; inactive = no such curve, though single readings can be large or run the other way. What follows is part of a selection rich in actives, with near analogues and random picks from the rest.

Target: ATP-dependent Clp protease proteolytic subunit (Bacillus subtilis (strain 168)) (UniProt P80244)
Test: qHTS Assay for Activators of ClpP; note: the source files actives as falling curves though it sought activators and does not explain the sign; nearly all actives have a fitted effect of over 65% in size
Settings: purified B. subtilis ClpP, FRET peptide cleavage, 20 min; series mostly up to 57.5 µM; activity change, negative = active: at the top concentration
Source text: The Clp protease proteolytic subunit (ClpP) is the core unit of the Clp complex belonging to the peptidase family S14 that hydrolyzes protein into small peptides in the presence of ATP and magnesium. It is ubiquitously expressed and is the major protease in bacteria. […] Unlike common antibiotics that simply interfere with the essential enzyme activity, ADEP binding activates the ClpP core in the absence of the regulatory Clp-ATPases leading to uncontrolled proteolysis and eventually cell death. Activators binding to the docking site on ClpP can also block formation of the ClpXP and ClpA/C-P holoenzyme complexes interfering with the normal biological functions of ClpP and thus have the potential to become new anti-microbials.
To identify activators of ClpP, a FRET based quenching reversal assay was developed using a purified B. subtilis ClpP and a decapeptide substrate (FRET-FV). The FRET-FV is tagged with a fluorescent molecule amino benzoic acid (donor) at the N-terminus and a nitrotyrosine quencher (acceptor) at the C-terminus. FRET-FV cleaves upon activation of ClpP with ADEP treatement and reverses the quenching effect of the nitrotyrosine causing an increase in fluorescence emission signal at 430nm. This assay was used to screen the Molecular Libraries Small Molecule Repository (MLSMR).
NIH Molecular Libraries Probe Production Centers Network [MLPCN]
NIH Chemical Genomics Center [NCGC]
Assay Submitter (PI): Michael Maurizi, National Cancer Institute
Two and a half microL/well of purified enzyme solution (final concentrations 10 microg/mL B. subtilis ClpP in 100 mM Tris/HCl pH8, 100 mM KCl, 0.05% low protease BSA, 2.5% glycerol, 0.01% Tween-20 buffer) was dispensed into 1536-well assay plates (Greiner, black solid, medium-binding plates) with Aurora Discovery BioRAPTR Flying Reagent Dispenser (FRD, Beckton-Dickenson). Compound solution (23 nL) was transferred to the assay plate using Kalypsys pin tool equipped with a 1536-pin tool. […] FRET signals at time 0 and after 20 min room temperature incubation were obtained using the PerkinElmer Envision plate reader with 320nm excitation and 430nm emission filters. Delta FRET value (Time 20 - Time 0) was calculated and normalized to the delta FRET value of positive control ADEP (5.8 microM final concentration) and negative control DMSO and no enzyme wells.

Activity change, negative = active, inactive:
COc1ccc(-c2nc(SCC(=O)N3CCCCC3C)n[nH]2)cc1 (stereo not given) -1.11%
COc1ccc(NC(=O)C2Cc3c(-c4ccc5c(c4)OCO5)ccnc3O2)cn1 (stereo not given) 5.38%
COC(=O)c1ccc(OCC(=O)NC(C)(C)C)cc1 1.7%
CN1CCN(c2ccc3c(c2)OC[C@H](Cc2ccccc2)NS3(=O)=O)CC1 -0.119%
Cc1ccc(-c2ccc(=O)n(Cc3ccc(F)cc3Cl)n2)cc1 0.44%
CCOc1ccc(CCN2C(=S)N([C@@H](CC(C)C)CN3CCC[C@@H]3CN3C(=S)NC[C@@H]3Cc3ccc(O)cc3)C[C@@H]2CC(C)C)cc1 -1.86%
O=C(NCCCc1ccccc1)c1ccc2c(c1)sc1nc(-c3ccc(F)cc3)cn12 4.44%
O=C(OCC(=O)N1CCN(C(=O)c2ccco2)CC1)c1ccc(Cl)c(Cl)c1 -1.7%
COc1ccc(C(=O)N2CCCCC2c2cc(C(=O)Nc3ccccc3)no2)cc1 (stereo not given) -1.69%
COc1ccc(-c2ccc(CN3C(CC(C)C)C(=O)N(Cc4cn(CC5CCCCC5)nn4)CCS3(=O)=O)cc2)cn1 (stereo not given) -8.24%
Brc1ccc2nc(-c3ccccc3)c(Cc3ccccc3)n2c1 -9.97%
CCCC(=O)Nc1ccc(C(=O)N/N=C/c2ccc[nH]2)cc1 1.82%
COc1ccc(CCNC(=O)COC(=O)c2cnc(Cl)c(Cl)c2)cc1 -4.01%
COCCCNC(=O)Cn1cc(C(=O)C2CC2)c2ccccc21 0.52%
C[C@H]1CN([C@@H](C)CO)C(=O)c2cc(C3=CCCCC3)cnc2O[C@@H]1CN(C)C(=O)Cc1ccccc1 -5.72%
Cc1[nH]c2ccccc2c1C(=O)c1cc([C@H](NC(=O)OC(C)(C)C)C(C)C)sc1N -1.88%
COc1cccc(OC)c1C(=O)Nc1ccc2c(c1)n(C)c(=O)n2C 2.54%
CCN1CCN(C(=O)CN(C)S(=O)(=O)c2ccc(OC)cc2)CC1 1.17%
CCCCc1c(-c2ccc(Cl)cc2)ncn1CCc1ccccc1OC -1.38%
Cc1ccc(S(=O)(=O)N2CCC(C)CC2)cc1C(=O)NCc1ccccn1 0.42%
Oc1ccc(-c2[nH]ncc2-c2nc3ccccc3s2)c(O)c1 -25.2%
CCOC(=O)NC(C(F)(F)F)(C(F)(F)F)P(=O)(c1ccccc1)c1ccccc1 0.601%
FC(F)(F)COc1nc(N2CCCCC2)nc(N2CCNCC2)n1 0.515%
CC(C)C1C(=O)N(Cc2cn(CCC3OCCO3)nn2)CCS(=O)(=O)N1Cc1ccc(-c2ccccc2C(F)(F)F)cc1 (stereo not given) 1.59%
CCOC(=O)C(=Cc1ccccc1)C(=O)c1ccccc1 -0.195%
COc1cccc(S(=O)(=O)NCc2ccc(C(=O)NCc3ccccn3)cc2)c1 -0.597%
CCOc1cc(-c2cc(-c3ccc(OC)cc3)nc(N)c2C#N)ccc1O 43.2%
Cc1sc2c(c1C)c(=O)n(-c1ccccc1)c(=O)n2CC(=O)NCC1CCCO1 (stereo not given) 1.34%
COc1ccc(CCNC(=O)COc2cc(C)cc3oc(=O)c(C)c(C)c23)cc1OC -6.73%
Cc1cc2c(cc1C)N1C(=O)c3cc4ccccc4cc3NC(=O)C1C(=O)N2 (stereo not given) -2.06%
CC1(C(=O)NS(=O)(=O)c2cccc(F)c2)CCN1C(=O)c1cccc2ccccc12 (stereo not given) -1.17%
COc1ccc(CCNC(=O)COc2ccc3c(c2)OCO3)cc1 -0.812%
CC1(C(=O)NCc2ccc3c(c2)OCO3)CCN1CCc1ccccc1 (stereo not given) -0.799%
Clc1ccccc1SCc1nc2ccccc2[nH]1 -2.24%
CC(=O)c1ccc(-c2cnc3c(NC=O)cc(-c4cccc(NS(C)(=O)=O)c4)cn23)cc1 -17.7%
COC(=O)C1=CN(c2c(C)cc(C)cc2C)C(N)=C(C#N)C1c1cccc(F)c1 (stereo not given) 1.91%
COc1ccc(/C=C2\SC(=O)N(CCC(=O)NC3CCS(=O)(=O)C3)C2=O)cc1 (stereo not given) 0.178%
Cc1noc(C)c1S(=O)(=O)N(C)C[C@H]1OCCCC[C@@H](C)Oc2ccc(NC(=O)CCCN(C)C)cc2C(=O)N([C@H](C)CO)C[C@@H]1C 0.472%
COC(=O)Cn1c(=NC(=O)CSCC(=O)Nc2cc(C)on2)sc2ccccc21 -15.6%
O=C(NCc1ccc(F)cc1)c1cc(C2CCCCN2C(=O)C2CCCCC2)on1 (stereo not given) 0.616%
O=S(=O)(c1ccc(F)cc1)N1CC=C(c2ccccc2)CC1 0.167%
COc1ccc(CCNC(=O)Cc2ccc(C)cc2)cc1OC -6.51%
Cc1cc(C)cc(OCC(=O)NNC(=O)c2cc3ccccc3oc2=O)c1 -8.32%
CC(C)CCOc1ccc(C(=O)Nc2cc(S(=O)(=O)N3CCOCC3)ccc2N2CCOCC2)cc1 0.109%
NS(=O)(=O)c1ccc(CCNC(=O)c2ccc(Cl)c(S(=O)(=O)N3CCCCCC3)c2)cc1 -3.6%
O=C1CC(c2ccccc2)CC2=C1C(c1ccco1)n1nc(C(F)(F)F)nc1N2 (stereo not given) 4.45%
CCc1nc2c(OCc3ccc(Cl)cc3Cl)cccn2c1N(C)C(=O)C(C)C 1.42%
COc1cccc(NC(=O)Nc2ccc(F)cc2)c1 -0.16%
Cc1ccc(C(=O)NC(=S)NCc2cccnc2)cc1 0.84%
NNC(=O)C1CCCn2c1nc1sc3c(c1c2=O)CCCC3 (stereo not given) -3.47%
CCCn1c(=O)c(C(=O)Nc2cc(C)ccn2)c(O)c2ccccc21 -18%
Cc1cc(Nc2ccc(C)c(C)c2)n2ncnc2n1 0.336%

Potency, active:
CCn1nc(C(=O)NNS(=O)(=O)c2cc(/C=C/C(=O)O)cc(OC)c2OC)c2ccccc2c1=O 5.62 µM
COc1cccc(/C=N/NC(=O)CNC(=O)c2ccc(S(=O)(=O)N3CCOCC3)cc2)c1OC 31.6 µM
CC(c1ccco1)N(C(=O)COc1ccccc1[N+](=O)[O-])c1ccccn1 (stereo not given) 15.8 µM
CN1CN(C)c2ccc([N+](=O)[O-])c3cccc1c23 15.8 µM
Cc1ccc(-n2nc(CO)c(C(=O)NCCc3ccccc3)n2)cc1 10 µM
O=C1c2cccc(OCC(=O)N3N=C(c4cccs4)CC3c3ccc(F)cc3)c2CCN1Cc1ccccc1 (stereo not given) 15.8 µM
Cc1ccc(C(=O)COc2cccc(NC(=O)c3ccco3)c2)cc1 15.8 µM
O=[N+]([O-])c1cc(C(F)(F)F)ccc1NN=C1CCCC1 31.6 µM
CCN(CC(=O)Nc1ccccc1OC)C(=O)CC1CC2CCC1C2 (stereo not given) 35.5 µM
Cc1ccccc1N1CCN(CCCOc2ccc3c(C)cc(=O)oc3c2)CC1 35.5 µM
COc1cc2cc(CN(CCN3CCCC3)C(=O)Nc3ccccc3Cl)c(=O)[nH]c2cc1OC 3.16 µM
O=C1CCCN1CCCNc1ncnc2c1[nH]c1ccccc12 22.4 µM
O=C(NCCCN1CCOCC1)c1cnn2c(-c3ccccc3)cc(-c3ccccc3)nc12 15.8 µM
